Results taken from PubChem BioAssay (NCATS).
“And” between values parts separate entries of the source, which are not always exact repeats. Equal values may be shown once. Records with an inconclusive call do not appear. Where a call stands in place of a potency, no number is given. A number with no mark means an inactive call. The source made the active and inactive calls. The call rests on the fitted dose curve; in most records, active means well fitted cell-killing curve with a large enough effect; inconclusive means small, poorly fitted or top-dose-only effect, or effect the other way; inactive means no such curve, though single readings can be large or run the other way.

Key:
[1] = Viability qHTS for spleen associated tyrosine kinase inhibitor (SYKi) naive MV4-11 cells (AID 1963823); further: nearly all actives have a fitted effect of over 40% in size
In short: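 CellTiter-Glo luminescence, 10 min room-temperature incubation, gave viability. Cells: naive MV4-11 (500/well), treated 72 hr at 37 C, 5% CO2.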

[2] = Viability qHTS for spleen associated tyrosine kinase inhibitor (SYKi) drug resistant MV4-11 cells (AID 1963824); further: nearly all actives have a fitted effect of over 35% in size
In short: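 CellTiter-Glo luminescence, read 10 min after reagent addition, reports viability after a 72 hr compound exposure. Cells are an MV4-11 line made resistant to SYK inhibition, seeded at 500 per well onto compound-containing plates.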
Potency means the concentration at half of the fitted maximal effect.

## O=C(CC1NCCC[C@H]1O)Cn1cnc2cc(Br)c(Cl)cc2c1=O (some centres not stated)
[1]
  Potency: inactive
[2]
  Potency: inactive

## Cc1cc(C)nc(SCC(=O)Nc2ncc(Cc3cccc4ccccc34)s2)n1
[1]
  Potency: 7.31 µM (active)
[2]
  Potency: 10.3 µM (active)

## CN(C)CC/C=C1\c2ccccc2COc2ccccc21
[1]
  Potency: inactive
[2]
  Potency: inactive

## CC1OC(OC2C(C)OC(OC3C(O)C(CO)OC(O[C@H]4CC[C@@]5(C)C(CC[C@]6(C)C5CC=C5C7[C@@H](C)[C@H](C)CC[C@]7(C(=O)O)CC[C@]56C(=O)O)C4(C)C)C3O)C(O)C2O)C(O)C(O)C1O (some centres not stated)
[1]
  viability (% of control): 75.5% [at 9.25 µM]
[2]
  viability, % of control: 78.3% [at 9.25 µM]

## COc1ccc(O[C@@H]2O[C@H](CO)[C@@H](O)[C@H](O)[C@H]2O)cc1OC
[1]
  Potency: inactive
[2]
  Potency: inactive

## COc1ccc(/C=C/C(=O)O[C@H]2[C@H](O[C@H]3[C@@H]4C=CO[C@@H](O[C@@H]5O[C@H](CO)[C@@H](O)[C@H](O)[C@H]5O)[C@@H]4[C@@]4(CO)O[C@@H]34)O[C@@H](C)[C@H](O)[C@H]2OC(C)=O)cc1
[1]
  Potency: inactive
[2]
  Potency: inactive

## Cc1ccc(NC(=O)c2ccc(CN3CCNCC3)cc2)cc1Nc1nccc(-c2cccnc2)n1
[1]
  Potency: 9.2 µM (active) and 16.6 µM (active)
[2]
  Potency: 9.2 µM (active) and 16.6 µM (active)

## Cc1ccc2c(c1)C=Cc1cc(C)ccc1C2c1cn(Cc2ccc(C(=O)Nc3nn[nH]n3)o2)c(=O)[nH]c1=S
[1]
  Potency: inactive
[2]
  Potency: inactive

## C=C1C(=O)OC2C1CCC1(C)C(O)CC=C(C)C21 (configuration not stated)
[1]
  Potency: 10.3 µM (active)
[2]
  Potency: 4.61 µM (active)

## CCC(CCO[C@@H]1O[C@H](CO[C@H]2OC[C@](O)(CO)[C@H]2O)[C@@H](O)[C@H](O)[C@H]1O)C(C)(C)O (some centres not stated)
[1]
  Potency: inactive
[2]
  Potency: inactive

## C/C=C1\[C@H](O[C@@H]2O[C@H](CO)[C@@H](O)[C@H](O)[C@H]2O)OC=C(C(=O)OC)[C@H]1CC(=O)OC
[1]
  Potency: inactive
[2]
  Potency: inactive

## CCC[C@@H]1C[C@@H](C(=O)N[C@@H]([C@H]2O[C@H](SC)[C@H](OP(=O)(O)O)[C@@H](O)[C@H]2O)[C@H](C)Cl)N(C)C1
[1]
  Potency: inactive
[2]
  Potency: inactive

## C[C@H](/C=C/[C@@]1(O)[C@H](C)CC(=O)CC1(C)C)O[C@@H]1O[C@H](CO[C@@H]2OC[C@@H](O)[C@H](O)[C@H]2O)[C@@H](O)[C@H](O)[C@H]1O
[1]
  Potency: inactive
[2]
  Potency: inactive

## CC(CN1c2ccccc2Sc2ccccc21)N(C)C (configuration not stated)
[1]
  Potency: inactive
[2]
  Potency: inactive

## CC(C)(O[C@@H]1O[C@H](CO)[C@@H](O)[C@H](O)[C@H]1O)C(OC(=O)/C=C\c1ccc(O)cc1)C(=O)OCc1ccc(O[C@@H]2O[C@H](CO)[C@@H](O)[C@H](O)[C@H]2O)cc1 (some centres not stated)
[1]
  Potency: inactive
[2]
  Potency: inactive

## COc1ccc(OC2OC(CO[C@@H]3O[C@@H](C)[C@H](O)[C@@H](O)[C@H]3O)C(O)C(O)C2O)cc1OC (some centres not stated)
[1]
  Potency: inactive
[2]
  Potency: inactive

## CN(C)CCN(Cc1ccc(-c2ccc(CNCCc3ccccc3)cc2)cc1)C(=O)CCC1CCCC1
[1]
  Potency: 1.03 µM (active)
[2]
  Potency: 0.92 µM (active)

## C=C1C(=O)O[C@@H]2/C=C(\CO)CC/C=C(/C=O)C[C@H](O)[C@@H]12
[1]
  Potency: 4.11 µM (active)
[2]
  Potency: 3.26 µM (active)

## COc1c2c(c(C)c3c1C(=O)OC3)OC1(C)CC(O)C34OC(OC)(CC(OC(C)=O)C3(C)C1C2)OC4(C)C (configuration not stated)
[1]
  Potency: inactive
[2]
  Potency: inactive

## CCCCNc1ncc2c(-c3ccc(S(=O)(=O)N4CCOCC4)cc3)nn(C3CCC(O)CC3)c2n1 (configuration not stated)
[1]
  Potency: 0.0184 µM (active)
[2]
  Potency: 0.0291 µM (active)

## CN1CCN(Cc2ccc(-c3cnc4[nH]cc(-c5ccc6[nH]ccc6c5)c4c3)cc2)CC1
[1]
  Potency: 0.082 µM (active)
[2]
  Potency: 0.146 µM (active)

## C=C1CCC[C@]2(C)CC[C@@](O)(C(=C)C(=O)O)C[C@@H]12
[1]
  Potency: inactive
[2]
  Potency: inactive

## C=CC(C)(O)CC[C@@H]1[C@@]2(C)CCCC(C)(C)C2CC[C@@]1(C)O (some centres not stated)
[1]
  Potency: 25.9 µM (active)
[2]
  Potency: 20.6 µM (active)

## Cc1occc(=O)c1O[C@@H]1O[C@H](CO)[C@@H](O)[C@H](O)[C@H]1O
[1]
  Potency: inactive
[2]
  Potency: inactive

## CN(C)CCCn1cc(C2=C(c3c[nH]c4ccccc34)C(=O)NC2=O)c2ccccc21
[1]
  Potency: 0.0731 µM (active)
[2]
  Potency: 0.116 µM (active)

## CC1(C)CC[C@]2(C(=O)O[C@@H]3O[C@H](CO)[C@@H](O)[C@H](O)[C@H]3O)CC[C@]3(C)C(=CCC4[C@@]5(C)C[C@@H](O)[C@H](O)[C@@](C)(CO)C5CC[C@]43C)C2C1 (some centres not stated)
[1]
  Potency: inactive
[2]
  Potency: inactive
